High-throughput results as filed in PubChem BioAssay.
This is a sample that favours compounds with a hit; in the whole collection about 3.1% have one here.
TRb-SRC2 inh: inhibitors of human thyroid hormone receptor beta-SRC2 interaction; Potency, µM (highest dose often 106 µM), for inactives: at the top dose activity change, negative = inhibition, usual class: inhibitors; TRbeta-SRC2 peptide binding, fluorescence polarization; receptor liganded with 1 µM T3; AID 1469; 280,000 compounds, 0.065% hits; P10828;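 note: plate controls were bound peptide for no effect and peptide without receptor for full effect; nearly all actives have a fitted effect of over 50% in size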
Target sequence (P10828 whole entry, looked up): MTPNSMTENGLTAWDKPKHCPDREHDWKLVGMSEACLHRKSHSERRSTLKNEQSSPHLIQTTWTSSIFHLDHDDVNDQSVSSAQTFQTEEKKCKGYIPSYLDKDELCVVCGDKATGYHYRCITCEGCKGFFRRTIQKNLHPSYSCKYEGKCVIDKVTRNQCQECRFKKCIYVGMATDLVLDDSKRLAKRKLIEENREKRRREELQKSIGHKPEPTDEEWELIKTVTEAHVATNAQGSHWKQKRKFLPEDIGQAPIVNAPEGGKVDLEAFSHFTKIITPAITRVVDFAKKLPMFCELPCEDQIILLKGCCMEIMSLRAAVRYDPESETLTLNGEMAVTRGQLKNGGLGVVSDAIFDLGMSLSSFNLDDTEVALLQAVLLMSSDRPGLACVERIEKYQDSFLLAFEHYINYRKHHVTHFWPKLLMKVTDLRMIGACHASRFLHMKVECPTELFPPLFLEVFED
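Polarization signal, normalized between peptide-alone and full complex controls, measured compound effects on T3-liganded human TRb LBD (0.6 uM) binding 20 nM Texas Red SRC2 peptide after 5 hr.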
Tau fluor counter: counter-screen for tau fibril formation inhibitors | 280,000 compounds, 0.93% hits | Potency, µM (doses to about 57.7 µM), inactives show top-dose activity change, negative = decrease | tau K18 P301L Alexa594 fluorescence, heparin fibrillization; note: nearly all actives have a fitted effect of over 55% in size
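Human tau K18 P301L (15 uM unlabeled, 0.24 uM Alexa 594-labeled) in 100 mM sodium acetate pH 7 with 20 uM heparin, 6 hr at 37 C. ThT 30 uM added, 1 hr ambient; Alexa 594 FP and total fluorescence read at 555/632 nm.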
TexasRed fluor: alters Texas Red total fluorescence, flagging assay interference; TRb/SRC2 Texas Red total fluorescence interference; Potency, µM (series often up to 106 µM), without a hit: top-dose fluorescence change, negative = quenching; 280,000 compounds, 0.29% hits; AID 1479; active = well fitted curve in either direction with a large enough effect; inconclusive = small, poorly fitted or top-dose-only effect
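Human TRβ ligand-binding domain (0.6 uM) and Texas Red SRC2 peptide (20 nM) in Tris buffer with 1 uM T3 and 5% DMSO were incubated with pinned compound for 5 hr at ambient temperature. Total fluorescence was computed as S + 2P (555/632 nm).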
Tau fibril ThT: tau fibrillization inhibition (ThT binding); recombinant tau K18 P301L (four-repeat tau fragment), heparin-induced fibrillization, ThT fluorescence; Potency, µM (doses to about 57.4 µM), for the others: at the highest dose activity, negative = inhibition, most hits filed as inhibitors; 270,000 compounds, 2.1% hits; AID 1460; note: nearly all actives have a fitted effect of over 55% in size
Target sequence (P10636 561-689 P618L limits assumed): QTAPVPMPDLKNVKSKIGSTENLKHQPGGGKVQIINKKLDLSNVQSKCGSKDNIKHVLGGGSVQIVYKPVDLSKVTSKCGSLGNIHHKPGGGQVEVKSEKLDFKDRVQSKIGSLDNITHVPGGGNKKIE
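Recombinant human tau K18 fragment […] carrying P301L, 15 uM unlabeled plus 0.24 uM Alexa 594-labeled, was fibrillized with 20 uM heparin in 100 mM sodium acetate pH 7 for 6 hr at 37 C; 30 uM ThT fluorescence read after 1 hr.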
Tau FP inhib: blocks human tau fibril formation measured by polarization. K18 P301L tau heparin fibrillization, Alexa594 FP, 6 h. Potency, µM (doses to about 57.7 µM), for the others: at the highest dose activity, negative = inhibition, actives largely listed as inhibitors. 280,000 compounds, 0.39% hits; note: nearly all actives have a fitted effect of over 55% in size
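K18 P301L tau (15 uM unlabeled/0.24 uM Alexa 594-labeled, final) + compound + heparin 20 uM final; 100 mM NaOAc pH 7; 6 hr 37 C; ThT 30 uM final added, 1 hr RT; FP ex 555/em 632 nm.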
Starred values were filed as active, the others as inactive; ? = inconclusive; nt = not tested or not shown; [ ] = another dose, or the depositor's remark. Unless noted, calls come from the whole dose curve; as a rule, active = well fitted curve in the direction sought with a large enough effect; inconclusive = small, poorly fitted or top-dose-only effect, or another doubt; inactive = no such curve, though single readings can be large; an effect the other way counts as inactive or inconclusive. Unless noted, % is set by controls: 0 for no effect and ±100 for the full control effect; potency is the fitted concentration of half-maximal effect.

SMILES	TRb-SRC2 inh	Tau fluor counter	TexasRed fluor	Tau fibril ThT	Tau FP inhib
Cc1cc(=O)n(Cc2cccc(Cl)c2)c2c1c(C)nn2-c1ccccc1	5.6%	-10.6%	-24.2%	-2.5%	-4.7%
CCNc1cc(N2CCN(C3CCCCC3)CC2)c2noc3c2c1C(=O)c1ccccc1-3	-1.9%	-23.4%	0.4%	?	0.0%
CCn1cc2nc(SCc3cccc(OC)c3)n(Cc3ccc(Cl)cc3)c(=O)c2n1	-18.6%[53 µM]	-18.9%	0.0316µM*[quencher]	-12.5%	-0.1%
CCCCOC(=O)c1cccc(NC(=O)/C=C/c2ccccc2Cl)c1	-7.7%	?	-14.9%	6.9%	10µM*
O=c1c2ccccc2sn1-c1ccccc1	-11.0%	-29.6%	-2.3%	11.2µM*	?
CCOc1ccccc1N1CSC2=C(C#N)C(c3c(OC)ccc4ccccc34)CC(=O)N2C1 (stereo not given)	?	?	-20.5%	3.98µM*	10µM*
O=C(NC1CCCCC1)c1c[nH]c2ccc(S(=O)(=O)Nc3ccccc3F)cc2c1=O	0.0%	?	1.5%	-10.8%	28.2µM*
CC[C@H]1[C@@H]2C=C[C@@H]3[C@H]4C/C=C\C(=O)NCCC[C@@H]5NC(=O)C(=C5O)C(=O)CC[C@@H]4C[C@@H]3[C@H]2C[C@H]1C	-3.7%	-4.5%	0.1%	-1.2%	-7.5%
COc1cc(-c2nc3ccccn3c2/N=C/c2ccccc2)ccc1O	-1.7%	-26.2%	-3.7%	?	-15.2%
CC(C)(C)c1ccc2c(c1)C(=O)c1ccccc1C2=O	-1.6%	-28.6%	-5.9%	-12.4%	6.1%
CCCCCCCCCCCO	-0.2%[201 µM]	nt	-2.5%[201 µM]	nt	nt
CC(C)(C)OC(=O)N1CCC(c2c(C(=O)N3CCC(c4ccccc4)C3)cnn2-c2cccc(Cl)c2)CC1 (stereo not given)	-8.4%	-19.5%	0.3%	?	-0.6%
COc1cc(O)c(NC(C)=O)c2nonc12	-28.7%	-14.9%	-2.5%	7.94µM*	?
NCCCS(=O)(=O)O	-3.0%	-1.1%	-2.5%	-6.5%	5.5%
O=C1C(NS(=O)(=O)c2cccs2)=C(N2CCN(c3cccc(C(F)(F)F)c3)CC2)C(=O)c2ccccc21	-9.7%	7.08µM*[quencher]	-3.6%	4.47µM*	-1.7%
Cc1ccc(N2CCN(Cc3nnc(-c4ccccc4F)o3)CC2)c(C)c1	0.0%	-14.5%	0.1%	?	2.8%
COc1ccc2c(c1)-c1c(sn(-c3ccccc3)c1=S)C(C)(C)N2	-4.8%	14.1µM*[quencher]	0.2%	?	?
CC(=O)OCCNc1cc(N2CCN(C)CC2)c2noc3c2c1C(=O)c1ccccc1-3	44.7µM*	?	50.1µM*[fluorescent]	28.2µM*	?
Cc1cccc(NC(=O)CCS(=O)(=O)c2cccc3nsnc23)c1C	0.9%	-22.2%	0.0%	20µM*	?
O=[N+]([O-])c1ccc(C2Nc3cccc4cccc(c34)N2)cc1	7.1%	12.6µM*[quencher]	6.9%	14.1µM*	?
Cc1ccc(NS(=O)(=O)c2cc([N+](=O)[O-])ccc2NNC(=S)Nc2cccc(Cl)c2)c(C)c1	6.3%	7.94µM*[quencher]	?	10µM*	?
C/C(CCN1CCc2nc(-c3ccccc3)c(-c3ccccc3)cc2C1)=N\OC[C@@H](O)COCc1ccco1	-0.7%[11.2 µM]	-7.2%[11.6 µM]	0.8%[11.2 µM]	-8.9%[11.5 µM]	-0.2%[11.6 µM]
CN(C)c1ccc(/C=C2/C=C(c3ccc4c(c3)CCCC4)OC2=O)cc1	-0.3%	?	-0.9%	3.16µM*	?
COc1ccc(C2=C(Nc3ccc(Br)c(C)c3)c3ccccc3C2=O)cc1	-6.2%	3.98µM*[quencher]	0.6%	?	5.5%
COc1cc(-c2ccc(NC(C)=O)c(OC)c2)ccc1NC(C)=O	-1.7%	-11.7%	-1.6%	-10.4%	-1.2%
SMILES	TRb-SRC2 inh	Tau fluor counter	TexasRed fluor	Tau fibril ThT	Tau FP inhib
CCC1C2CN(C(C)=O)CC=C2C(C#N)=C(N)C1(C#N)C#N (stereo not given)	9.4%	-12.8%	3.2%	?	?
Cc1cccc(Cn2c(SCc3ccc(C(=O)NCCc4ccccc4)cc3)nc3ccncc32)c1	0.0%	-23.9%	-0.9%	-5.5%	0.9%
Fc1ccc(-c2noc3ncnc(NCCc4ccccc4)c23)cc1	-1.4%	-7.4%	1.9%	11.4%	-0.2%
CCN(CC)C(=O)CSc1nc2ncc(Br)cc2[nH]1	-4.0%	-7.1%	-1.5%	-11.6%	2.0%
Nc1n[nH]c(C2CC2)c1N=Nc1ccc(Cl)cc1	-6.7%	15.8µM*[quencher]	-4.8%	10µM*	12.8%
CNC(=O)c1c(NC(=O)c2ccc(S(=O)(=O)N3CCCC(C)C3)cc2)sc2c1CCC2 (stereo not given)	3.9%	-12.8%	?	?	1.6%
CC(C)=CCC[C@@H](C)[C@H]1CC[C@@]2(C)C3=C(CC[C@]12C)[C@@]1(C)CC[C@H](O)C(C)(C)[C@@H]1CC3	-2.6%[201 µM]	nt	1.7%[201 µM]	nt	nt
O=C(O)c1cccc(NC2=C(N3CCOCC3)C(=O)c3ccccc3C2=O)c1	-2.8%	?	-1.7%	31.6µM*	?
CCOc1cccc(C2Nc3ccccc3-c3cc(C)nn32)c1O (stereo not given)	-11.6%	-29.7%	0.0004µM*[quencher]	-16.5%	0.9%
Cc1ccc(NC(=S)c2nc3ccccc3[nH]2)cc1	5.3%	?	1.5%	7.94µM*	-1.6%
COc1ccc(-c2nc(N)nc(C)c2Oc2ccccc2Br)c(O)c1	-6.8%	17.8µM*[quencher]	-4.8%	-13.3%	-5.8%
Cc1ccc(-c2[nH]ncc2/C=N/n2c(COc3ccccc3)nc3ccccc3c2=O)cc1	-4.7%	0.3%	3.3%	9.4%	2.1%
CC1(C)Cc2c(c(N3CCOCC3)nc3snc(N)c23)CO1	2.9%	-11.9%	-2.5%	12.6µM*	?
O=C(Nc1ccc(Cl)c([N+](=O)[O-])c1)c1ccc(NCCCN2CCOCC2)c([N+](=O)[O-])c1	-11.4%	-27.7%	-0.5%	2.51µM*	-15.8%
O=C(Cn1nc(-c2ccccc2)c2cnc3ccc(F)cc3c21)NC1CCCC1	0.0%	12.4%	2.3%	?	-11.4%
COc1ccc2ccc3c(c2c1)N=C[C@]1(O3)N(C)c2ccccc2C1(C)C	?	?	?	20µM*	?
O=C(CCSc1ccccc1)N1CCCC1	4.4%	-7.5%	-1.6%	-9.2%	-2.3%
CCc1cccc(NC(=O)C2CCCN2S(=O)(=O)c2ccc3nc(-c4ccccc4)[nH]c3c2)c1 (stereo not given)	-1.6%	14.1µM*[quencher]	-3.4%	15.8%	31.6µM*
COc1ccc(Nc2nc(N/N=C/c3ccc(N(C)C)cc3)nc(C)c2[N+](=O)[O-])cc1	-0.5%	11.2µM*[quencher]	-1.1%	3.16µM*	8.8%
